Experimental data published in PubChem BioAssay (NCI).
Compounds without any hit were thinned out: in the full panel of roughly 83,000, 20% have a hit.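 The endpoint reported here, percent growth, reads 100 for growth as untreated, 0 for no net growth and -100 for all cells dead.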 The source made the active and inactive calls. How the source made its calls: active means growth percent below 10; inactive means the rest.

Experiments:
Experiment in all cases: NCI-60 one-dose screen, 48 h (100 = growth as untreated, 0 = no growth, -100 = all killed)
Conditions in all cases: 10 µM unless noted
[1] = tested on: HCT-15 colon
[2] = tested on: HT29 colon
[3] = tested on: SNB-75 CNS
[4] = tested on: SNB-19 CNS
[5] = tested on: U251 CNS
[6] = tested on: PC-3 prostate
[7] = tested on: SK-MEL-5 melanoma
[8] = tested on: UACC-62 melanoma
[9] = tested on: LOX IMVI melanoma
[10] = tested on: SK-MEL-28 melanoma
[11] = tested on: SK-MEL-2 melanoma
[12] = tested on: EKVX NSCLC
[13] = tested on: SN12C renal
[14] = tested on: UO-31 renal
[15] = tested on: TK-10 renal
[16] = tested on: ACHN renal
[17] = tested on: CAKI-1 renal
[18] = tested on: A498 renal
[19] = tested on: CCRF-CEM leukemia
[20] = tested on: MOLT-4 leukemia

Measured: growth

COc1ccc2c(c1)c(-c1ccc(-c3cn(C)c4ccc(OC)cc34)[nH]1)cn2C
active: [1] 4.19% | [5] -62.9% | [6] -11% | [8] 5.29% | [9] -17.8% | [10] -20.1% | [12] -4.9% | [14] -47.3% | [16] -44.6% | [19] -5.64%
inactive: [2] 48% | [3] 17.9% | [4] 27.2% | [7] 29.6% | [11] 45.3% | [13] 31.7% | [15] 35.7% | [17] 25.6% | [18] 71.8% | [20] 27.7%

CN1CCN(Cc2ccc(NC(=O)c3cncc(C#Cc4cnn5ccccc45)c3)cc2C(F)(F)F)CC1
active: [1] 0.133% | [2] 4.53% | [4] 5.8% | [5] 7.18% | [6] -4.22% | [9] -39.6% | [11] -27% | [12] -3.23% | [13] -1.07% | [14] -9.3% | [15] 7.73% | [16] 2.54% | [17] -9.06% | [19] 6.17% | [20] 1.84%
inactive: [3] 13.6% | [7] 14.9% | [8] 13.8% | [10] 25%

CC1(C)CCC(S(=O)(=O)c2ccc3c(c2)/C(=N\O)c2cc(S(=O)(=O)N4CCN(c5ccc(F)cc5O)CC4)ccc2-3)CC1
inactive: [13] 19.8%
active: [1] -75.1% | [2] -88.7% | [3] -97.6% | [4] -72.7% | [5] -97.7% | [6] -64.2% | [7] -93.6% | [8] -69.7% | [9] -82.6% | [10] -72.2% | [11] -85.6% | [12] -53% | [14] -91.4% | [15] -82% | [16] 0.0292% | [17] -76.1% | [18] -65.3% | [19] -63.4% | [20] -71.9%

C=C1C(=O)O[C@H]2[C@H]1CC/C(COC(=O)/C=C\C(=O)NCc1ccc(Cn3c(=O)sn(-c4ccccc4)c3=O)cc1)=C\CC[C@@]1(C)O[C@@H]21
active: [19] 1.9%
inactive: [1] 42.4% | [2] 50.8% | [3] 98% | [4] 107% | [5] 84.3% | [6] 83.5% | [7] 106% | [8] 85% | [9] 76% | [10] 94.4% | [11] 89.8% | [12] 98.9% | [13] 83.1% | [14] 59.4% | [15] 67.1% | [16] 42.1% | [17] 65.1% | [20] 25.3%

COc1ccc(C2=NN(C(=O)c3cc(OC)c(OC)c(OC)c3)C(c3ccc(N(C)C)cc3)C2)cc1 (stereo not drawn)
inactive: [1] 10.6% | [2] 19.1% | [3] 18.1% | [4] 37.6% | [5] 15.6% | [6] 20.6% | [8] 15.6% | [9] 28.9% | [10] 56.3% | [11] 66.5% | [12] 35.6% | [13] 31.3% | [14] 19.4% | [15] 56.5% | [16] 25.8% | [17] 39.1% | [19] 26.7% | [20] 18.9%
active: [7] 5.24% | [18] -1.92%

O=C1CC2C=CCN2C=C1NC(=O)C1CCCCC1 (stereo not drawn)
inactive: [1] 98% | [2] 97.7% | [3] 87.3% | [4] 111% | [5] 97.9% | [6] 94.8% | [7] 102% | [8] 108% | [9] 96.9% | [10] 107% | [11] 101% | [12] 92.1% | [13] 110% | [14] 94.9% | [15] 90.6% | [16] 105% | [17] 97.7% | [18] 128% | [19] 122% | [20] 99.5%

CCCCN1C(=O)/C(=c2\sc3n(c2=O)NC2C(N=3)N(CC)C(=O)N2CC)c2ccccc21 (stereo not drawn)
inactive: [1] 33.5% | [2] 16% | [3] 11.2% | [4] 61.9% | [5] 33.8% | [6] 45.1% | [7] 55% | [8] 37.4% | [9] 47.6% | [10] 65.6% | [11] 59.1% | [12] 67.9% | [13] 50.5% | [14] 40.1% | [15] 83.8% | [16] 48.4% | [17] 30.3% | [18] 42.3% | [19] 26.1% | [20] 43.6%
